Structures can show the parent of a compound that is named as a salt.
What was measured:
Assay in all cases: thermal shift delta Tm vs DMSO control; higher = stronger stabilization (binding)
Settings in all cases: 12.5 µM; protein concentration 2 µM
[1] = system: LOC_OS01G01410-cb001
Outline: (§1)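 Purified, E. coli-expressed rice kinase domain constructs were tested by differential scanning fluorimetry in 96-well plates: 19.5 μl of 2 μM kinase in 100 mM potassium phosphate pH 7.5, 150 mM NaCl, 10% glycerol, 5 × SYPRO Orange, plus compound in DMSO. Fluorescence was read from 25°C to 95°C at 0.05°C/s. Melting temperatures came from Boltzmann fits, and the shift is the triplicate mean relative to protein with DMSO alone.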

[2] = system: LOC_OS01G02750-cb003
Outline: as §1

[3] = system: LOC_OS01G10900-cb004
Outline: as §1

[4] = system: LOC_OS01G13800-cb001
Outline: as §1

[5] = system: LOC_OS01G14860-cb001
Outline: as §1

[6] = system: LOC_OS01G21960-cb002
Outline: as §1

[7] = system: LOC_OS01G39600-cb002
Outline: as §1

[8] = system: LOC_OS01G48390-cb002
Outline: as §1

[9] = system: LOC_OS01G51400-cb002
Outline: as §1

[10] = system: T1, LOC_OS01G52050-cb004
T1 sequence (whole entry): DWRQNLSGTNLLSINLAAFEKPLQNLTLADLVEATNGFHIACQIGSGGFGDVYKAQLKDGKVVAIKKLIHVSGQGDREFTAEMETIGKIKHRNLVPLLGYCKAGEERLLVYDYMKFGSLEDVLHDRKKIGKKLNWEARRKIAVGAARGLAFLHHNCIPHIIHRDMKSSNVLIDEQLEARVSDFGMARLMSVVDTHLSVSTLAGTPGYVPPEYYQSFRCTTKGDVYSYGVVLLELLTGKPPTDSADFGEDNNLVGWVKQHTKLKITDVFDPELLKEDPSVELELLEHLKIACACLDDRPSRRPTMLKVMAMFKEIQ
Outline: as §1

[11] = system: LOC_OS01G57100-cb003
Outline: as §1

[12] = system: LOC_OS01G60330-cb001
Outline: as §1

[13] = system: LOC_OS01G60700-cb002
Outline: as §1

[14] = system: LOC_OS01G63280-cb003
Outline: as §1

[15] = system: LOC_OS01G67340-cb003
Outline: as §1

[16] = system: LOC_OS01G70970-cb002
Outline: as §1

[17] = system: LOC_OS02G07810-cb001
Outline: as §1

[18] = system: LOC_OS02G08530-cb003
Outline: as §1

[19] = system: LOC_OS02G14120-cb001
Outline: as §1

[20] = system: LOC_OS02G17970-cb001
Outline: as §1

SMILES	thermal shift delta Tm [1]	thermal shift delta Tm [2]	thermal shift delta Tm [3]	thermal shift delta Tm [4]	thermal shift delta Tm [5]	thermal shift delta Tm [6]	thermal shift delta Tm [7]	thermal shift delta Tm [8]	thermal shift delta Tm [9]	thermal shift delta Tm [10]	thermal shift delta Tm [11]	thermal shift delta Tm [12]	thermal shift delta Tm [13]	thermal shift delta Tm [14]	thermal shift delta Tm [15]	thermal shift delta Tm [16]	thermal shift delta Tm [17]	thermal shift delta Tm [18]	thermal shift delta Tm [19]	thermal shift delta Tm [20]
COc1cccc2cc(-c3nc([C@H]4CC[C@H](C(=O)O)CC4)n4ncnc(N)c34)[nH]c12	0.94 °C	0.05 °C	0.36 °C	-0.29 °C	0.44 °C	0.7 °C	0.94 °C	0.31 °C	0.16 °C	0.07 °C	2.68 °C	0.91 °C	0.9 °C	1.4 °C	1.05 °C	0.4 °C	1.58 °C	1.17 °C	0.19 °C	0.71 °C
Nc1ncnc2c1c(-c1cnc3[nH]ccc3c1)nn2C1CCCC1	1.35 °C	1.16 °C	2.01 °C	0.12 °C	1.82 °C	1.28 °C	0.43 °C	2.52 °C	0.19 °C	1.48 °C	1.79 °C	1.57 °C	1.17 °C	4.61 °C	1.58 °C	0.76 °C	1.3 °C	2.67 °C	2.04 °C	0.76 °C
CNS(=O)(=O)Nc1nccc(Cc2c(C)c3ccc(Oc4ncccn4)cc3oc2=O)c1F	0.15 °C	1.63 °C	0.11 °C	0.82 °C	0.18 °C	0.68 °C	-0.07 °C	0.47 °C	0.47 °C	0.66 °C	1.4 °C	0.33 °C	1.34 °C	0.93 °C	0.24 °C	0.04 °C	1.08 °C	0.58 °C	0.9 °C	1.23 °C
CCOc1cc(C(=O)N2CCC(N3CCN(C)CC3)CC2)ccc1Nc1ncc2c(n1)N(C1CCCC1)c1ccccc1C(=O)N2C	0.26 °C	0.37 °C	0.01 °C	-0.42 °C	0 °C	0.3 °C	-0.95 °C	0 °C	-0.1 °C	-0.46 °C	1.18 °C	1.19 °C	0.58 °C	-0.25 °C	0.42 °C	0.05 °C	0.06 °C	0.54 °C	-0.51 °C	-0.43 °C
COc1ccc(-c2ccc3c(N4CCOCC4)nc(N4C[C@@H](C)O[C@@H](C)C4)nc3n2)cc1CO	0.64 °C	0.68 °C	0.83 °C	-0.38 °C	0.08 °C	-0.07 °C	-0.02 °C	-0.04 °C	-0.03 °C	0.27 °C	0.55 °C	0.67 °C	0.28 °C	-0.12 °C	-0.53 °C	-0.02 °C	0.61 °C	0.4 °C	-0.18 °C	0.46 °C
Clc1ccc(Nc2nnc(Cc3ccncc3)c3ccccc23)cc1 [Vatalanib (PTK787) 2HCl]	0.99 °C	0.12 °C	-0.92 °C	0.36 °C	0.31 °C	0.21 °C	0.01 °C	0.44 °C	-0.2 °C	0.04 °C	1.4 °C	1.02 °C	5.09 °C	2.03 °C	-0.72 °C	0.27 °C	0.26 °C	0.34 °C	-0.4 °C	0.47 °C
C=CC(=O)Nc1cccc(Nc2nc(Nc3ccc(Oc4ccnc(C(=O)NC)c4)cc3)ncc2F)c1	4.52 °C	1.34 °C	1.05 °C	0.7 °C	4.66 °C	2.14 °C	1.74 °C	0.98 °C	0.31 °C	3.1 °C	2.13 °C	6.9 °C	1.08 °C	0.49 °C	0.92 °C	1.63 °C	0.76 °C	2.72 °C	6.96 °C	0.81 °C
COC1(c2sc3c(N4CCOCC4)nc(-c4cnc(N)nc4)nc3c2C)COC1	1.79 °C	-0.24 °C	1.43 °C	0.47 °C	0.4 °C	0.39 °C	0.28 °C	0 °C	-0.11 °C	0.03 °C	0.25 °C	2.64 °C	0.38 °C	-0.37 °C	0.5 °C	0.89 °C	0.33 °C	2.22 °C	0.63 °C	0.32 °C
CN1CC[C@H](c2c(O)cc(O)c3c(=O)cc(-c4ccccc4Cl)oc23)[C@H](O)C1 [Flavopiridol HCl]	0.19 °C	0.76 °C	0.17 °C	0.42 °C	4.95 °C	1.89 °C	1.02 °C	0.58 °C	0.54 °C	1.03 °C	1.91 °C	1.31 °C	0.43 °C	1.03 °C	0.26 °C	1.67 °C	1.12 °C	2.13 °C	2.4 °C	0.78 °C
O=C(NC[C@H](O)CO)c1ccncc1Nc1ccc(I)cc1F	0.13 °C	0.07 °C	1.79 °C	0.34 °C	0.16 °C	0.66 °C	-0.15 °C	0.13 °C	-0.03 °C	0.02 °C	0.55 °C	0.48 °C	0.44 °C	0.1 °C	-0.19 °C	0.16 °C	0.72 °C	0.65 °C	-0.42 °C	0.32 °C
O=C1NC(=O)/C(=C/c2ccc3c(c2)OC(F)(F)O3)S1	0.72 °C	0.45 °C	0.16 °C	0.44 °C	0.39 °C	1.11 °C	0.17 °C	0.77 °C	0.53 °C	0.79 °C	2.63 °C	0.63 °C	1.33 °C	0.41 °C	0.47 °C	0.52 °C	1.34 °C	0.96 °C	-0.18 °C	0.93 °C
Cc1cc(C(C)Nc2ccccc2)c2nc(N3CCOCC3)cc(=O)n2c1 (stereo not given)	1.33 °C	-0.12 °C	0.5 °C	0.23 °C	1.25 °C	0.01 °C	0.8 °C	1.36 °C	0.16 °C	0.56 °C	0.23 °C	1.22 °C	0.52 °C	-0.26 °C	-0.69 °C	0.34 °C	0.27 °C	0.37 °C	0 °C	0.24 °C
COc1cc(N2CCC(N)CC2)ccc1Nc1ncc(Cl)c(-c2c[nH]c3ccccc23)n1	0.82 °C	0.87 °C	2.95 °C	-0.64 °C	1.41 °C	3.79 °C	-2.78 °C	0.17 °C	1.21 °C	5.27 °C	5.66 °C	7.59 °C	2.23 °C	0.87 °C	0.6 °C	6.87 °C	1.19 °C	7.02 °C	9.17 °C	1.36 °C
